# PPARg SRC-2 ag = promotes SRC-2 coactivator recruitment by human PPARgamma; P37231; AID 1032; activation, % at 8 µM; hit rate 0.34% among 200,000; PPARgamma LBD-SRC-2 recruitment, biochemical;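 also: 0% = vehicle and 100% = reference agonist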
# PPARg SRC1 recr = promotes SRC-1 coactivator recruitment by human PPARgamma | PPARgamma-SRC-1 coactivator recruitment biochemical assay | P37231 | hit rate 0.41% among 200,000 | activation, % at 8 µM; in the data active = activation above about 19%;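 also: 0% = DMSO and 100% = reference agonist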
# TR-FRET SRC-2 ct = flags TR-FRET format artefacts in PPARgamma SRC-2 recruitment agonist screen. TR-FRET artefact counter-screen; hits give high values. TR-FRET ratio at 8 µM. hit rate 0.4% among 200,000. AID 1049; in the data active = TR-FRET ratio above about 2000
# SRC3 TRFRET art = flags TR-FRET format artefacts in PPARgamma SRC-3 recruitment agonist screen; TR-FRET artefact counter-screen, PPARgamma/SRC-3 format; hits give high values; TR-FRET ratio at 8 µM; hit rate 0.39% among 99,000; AID 1048; in the data active = TR-FRET ratio above about 2000
# SRC1 TRFRET art = flags TR-FRET format artefacts in PPARgamma SRC-1 recruitment agonist screen; AID 1051; hit rate 0.34% among 99,000; TR-FRET ratio at 8 µM; TR-FRET detection artefact counter-screen, emission ratio; hits give high values; in the data active = TR-FRET ratio above about 2300
# PPARg SRC3 recr = PPARgamma-driven SRC-3 recruitment agonism; activation, % at 8 µM; hit rate 0.26% among 200,000; P37231; biochemical PPARgamma/SRC-3 coactivator recruitment assay; in the data active = activation above about 23%;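 also: 0% = DMSO and 100% = reference agonist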
# PPARg SRC2 conf = confirmation of agonists of SRC-2 recruitment by human PPARgamma; shares compounds with PPARg SRC3 recr; biochemical SRC-2 recruitment by PPARgamma; activation, % at 8 µM; hit rate 52% among 790; AID 1297;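 also: 0% = vehicle alone and 100% = reference agonist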
# PPARg SRC1 ag = confirmation of agonists of SRC-1 recruitment by human PPARgamma; shares compounds with PPARg SRC3 recr; PPARgamma–SRC-1 coactivator recruitment biochemical assay; hit rate 43% among 790; activation, % at 8 µM; in the data active = activation above about 20%;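 also: 0% = vehicle wells and 100% = reference agonist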
# PPARg SRC3 ag = confirmation of agonists of SRC-3 recruitment by human PPARgamma; shares compounds with PPARg SRC3 recr; AID 1301; activation, % at 8 µM; biochemical PPARgamma-SRC-3 coactivator recruitment, agonist mode; hit rate 29% among 790; in the data active = activation above about 24%;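 also: 0% = vehicle wells and 100% = reference agonist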
# An asterisk follows results filed as active; / = not tested or not shown. In the library only some 0.9% were active in any assay of this set; here they are far more common. Rule as the data show it, unless noted: active = activation above about 22%; inactive = the rest.
SMILES,PPARg SRC-2 ag,PPARg SRC1 recr,TR-FRET SRC-2 ct,SRC3 TRFRET art,SRC1 TRFRET art,PPARg SRC3 recr,others
COc1ccc(NC(=O)COC(=O)c2ccc(F)cc2F)cc1,5.8,11.4,1971*,1571,1852,12.2,
S=c1[nH]nc(-c2ccccc2)o1,66.9*,56.2*,2863*,/,/,71.2*,PPARg SRC2 conf=51.7*;PPARg SRC1 ag=37.2*;PPARg SRC3 ag=35.2*
O=C(CSc1ncnc2c1oc1ccccc12)Nc1ccccc1F,12.7,33.1*,1545,/,/,26.9*,PPARg SRC2 conf=36.7*;PPARg SRC1 ag=28.9*;PPARg SRC3 ag=23.5
Cc1ccc(CNC(=O)CSc2c3c(nc4cc(Cl)ccc24)CCCC3)o1,28.3*,12.3,1917,/,/,25.1,PPARg SRC2 conf=26.6*;PPARg SRC1 ag=18.3;PPARg SRC3 ag=19.1
Cc1nc2ccc3nc(NC(=O)c4ccco4)sc3c2s1,10.8,23.4*,1749,/,/,18.8,PPARg SRC2 conf=7.7;PPARg SRC1 ag=5.7;PPARg SRC3 ag=5.0
O=c1c2ccccc2c(-c2n[nH]c(=S)o2)nn1Cc1ccccc1,27.8*,23.4*,2234*,2375*,2576*,15.8,PPARg SRC2 conf=48.7*;PPARg SRC1 ag=42.1*;PPARg SRC3 ag=30.9*
COc1ccc2nc(SC)c(C#N)cc2c1,11.4,7.5,1641,2738*,2037,27.0*,PPARg SRC2 conf=75.3*;PPARg SRC1 ag=57.7*;PPARg SRC3 ag=43.0*
COc1ccc(/C=C(\C#N)C(=O)N=CN(C)C)cc1,6.5,2.6,1751,1533,1905,3.5,
O=C(O)/C=C/C(=O)Nc1ccc2nccnc2c1,4.1,9.5,1614,1670,1683,7.6,
O=C(CSc1ncnc2c1oc1ccccc12)N1CCCc2ccccc21,39.9*,16.2,1981*,/,/,39.5*,PPARg SRC2 conf=30.9*;PPARg SRC1 ag=24.0*;PPARg SRC3 ag=19.1
CCCc1[nH]nc2c1C(c1ccc(OCCN3CCOCC3)c(OC)c1)C(C#N)=C(N)O2 (stereo not drawn),1.6,5.2,1424,1561,1811,-1.5,
CCn1c(=O)cc(SCC(=O)NCC2CCCO2)c2ccccc21 (stereo not drawn),50.1*,30.9*,2825*,/,/,65.8*,PPARg SRC2 conf=35.5*;PPARg SRC1 ag=21.4*;PPARg SRC3 ag=22.6
O=C(CSC1c2ccccc2C(=O)N1c1ccccc1)N1CCOCC1 (stereo not drawn),-3.6,2.2,1444,/,/,-8.4,
O=C(CSc1ncnc2c1oc1ccccc12)Nc1ccccc1C(F)(F)F,7.3,11.3,1704,1851,2040,12.1,
O=C(Nc1ccccc1C(=O)NCC1CCCO1)c1ccc(Cl)cc1Cl (stereo not drawn),-1.4,21.7*,1634,/,/,11.4,PPARg SRC2 conf=0.6;PPARg SRC1 ag=-1.1;PPARg SRC3 ag=1.6
O=C(O)C1=C[C@@H](c2csc3ccccc23)C[C@@H](OCc2ccc(CO)cc2)O1,5.9,1.1,1553,1610,1697,4.1,
Cc1ccccc1-n1nc(C)c(N=O)c1N,11.0,7.5,1710,1888,1792,-1.9,
COc1ccccc1-c1nnc(SC2CCc3ccccc3NC2=O)s1 (stereo not drawn),69.0*,31.2*,2323*,/,/,41.7*,PPARg SRC2 conf=48.8*;PPARg SRC1 ag=38.6*;PPARg SRC3 ag=33.0*
CN1/C(=C\C(=O)COC(=O)CNC(=O)c2ccc3ccccc3c2)C(C)(C)c2ccccc21,11.9,-1.8,2236*,3346*,3406*,2.0,
CC12CCC(C(=O)N(CSC(=S)N/N=C\c3ccccc3O)C1=O)C2(C)C (stereo not drawn),30.2*,17.7,1953,/,/,42.9*,PPARg SRC2 conf=45.6*;PPARg SRC1 ag=43.5*;PPARg SRC3 ag=24.9*
CCc1ccc(C2CC(=O)N3CN(c4ccccc4)CSC3=C2C#N)cc1 (stereo not drawn),9.1,5.3,1752,/,/,15.6,
Cc1cc(C)c(C#N)c(SCc2cn3ccccc3n2)n1,-1.4,-6.9,1571,1580,1580,0.7,
CC1(C)Nc2ccc(O)cc2-c2c1ssc2=S,24.6*,13.2,1836,/,/,27.5*,PPARg SRC2 conf=6.5;PPARg SRC1 ag=3.4;PPARg SRC3 ag=5.0
CN1C(=O)c2cccc3c(S(=O)(=O)Nc4ccccn4)ccc1c23,-1.5,-1.8,1485,/,/,0.4,
COc1ccc(NC(=O)COc2ccc3c(c2)CCC3)cc1,3.1,4.0,1571,1759,1797,4.1,
SMILES,PPARg SRC-2 ag,PPARg SRC1 recr,TR-FRET SRC-2 ct,SRC3 TRFRET art,SRC1 TRFRET art,PPARg SRC3 recr,others
O=C(Nc1ccc(F)cc1)N1CCN(c2ncccn2)CC1,-0.3,-4.6,1209,1404,1615,3.6,
CN(C)c1ccc(N/C=C/C(=O)c2ccco2)cc1,24.0*,5.0,1727,/,/,14.7,PPARg SRC2 conf=10.3;PPARg SRC1 ag=8.8;PPARg SRC3 ag=7.4
O=C(COc1ccc2ccccc2c1Br)NNC(=O)Nc1ccccc1,28.4*,21.1*,2408*,/,/,25.7*,PPARg SRC2 conf=20.9;PPARg SRC1 ag=13.3;PPARg SRC3 ag=14.4
CCn1c(=O)cc(SCC(=O)NCCCN2CCC(C)CC2)c2ccccc21,25.8*,13.5,1872,1905,2386*,8.9,PPARg SRC2 conf=20.9;PPARg SRC1 ag=13.0;PPARg SRC3 ag=12.4
CN(C)c1ccc(CN(C(=O)COc2ccc(Br)cc2)C2CCS(=O)(=O)C2)cc1 (stereo not drawn),1.4,13.3,1438,/,/,-7.7,
CCCCCn1c(CN2CCN(C(=O)OCC)CC2)nc2c1c(=O)n(C)c(=O)n2C,4.6,-7.9,1465,/,/,8.0,
N=c1c(C(=O)NCC2CCCO2)cc2c(=O)n3ccccc3nc2n1Cc1cccnc1 (stereo not drawn),4.7,9.0,1820,1701,1929,3.3,
CS(=O)(=O)Nc1ccccc1C(=O)NCc1ccco1,19.8,1.1,1638,/,/,25.8*,PPARg SRC2 conf=6.5;PPARg SRC1 ag=3.9;PPARg SRC3 ag=5.1
O=C(CSc1ncnc2c1cnn2CCc1ccccc1)Nc1cccc(C(F)(F)F)c1,3.8,-3.8,1380,/,/,-3.0,
O=C(Nc1nc(-c2ccc(S(=O)(=O)N3CCCC3)cc2)cs1)c1cccs1,8.8,5.0,1891,/,/,5.3,
CC(=O)N1N=C(c2ccc(Br)cc2)CC1c1cn(C)c2ccccc12 (stereo not drawn),28.3*,24.1*,2079*,2275*,2488*,20.4,PPARg SRC2 conf=36.0*;PPARg SRC1 ag=34.5*;PPARg SRC3 ag=23.8
CCc1nc2ccc(C(=O)Nc3cccc(C(C)=O)c3)cc2nc1CC,-6.6,-1.5,1617,1517,1697,-3.6,
CNC(=S)N/N=C(\C)c1cccc(C(F)(F)F)c1,2.5,2.3,1827,1576,2058,-1.9,
CC(C)(C)c1ccc(C(=O)NC(=S)Nc2ccc(N3CCOCC3)cc2)cc1,-11.5,-5.4,1441,1490,1292,1.2,
CCC(=O)N1CCN(c2nc3ccccc3s2)CC1,3.9,0.0,1508,/,/,8.7,
Cc1ccc(-n2c(O)c(C=Nc3ccccc3-c3n[nH]c(=S)[nH]c3=O)c3ccccc3c2=O)cc1C,24.2*,24.5*,2174*,2203*,2325*,23.2*,PPARg SRC2 conf=43.6*;PPARg SRC1 ag=32.5*;PPARg SRC3 ag=28.3*
CCN1CCN(C(=O)CSc2cc(=O)n(C)c3ccccc23)CC1,8.9,33.0*,2412*,2490*,2968*,20.6,PPARg SRC2 conf=29.0*;PPARg SRC1 ag=19.1;PPARg SRC3 ag=19.9
COc1cccc(CNC(=O)CSc2cc(=O)n(C)c3ccccc23)c1,23.1*,42.2*,2371*,2024,2682*,21.1,PPARg SRC2 conf=36.2*;PPARg SRC1 ag=25.0*;PPARg SRC3 ag=24.3*
CC(=O)Nc1ccc(S(=O)(=O)N2CCN(C(=O)c3cccnc3)CC2)cc1,2.0,6.8,1444,/,/,3.3,

# Bioassay records as filed in PubChem.
